Assay [1] addresses T1, Ephrin type-B receptor 1 (Homo sapiens) (UniProt P54762).
T1 sequence (whole entry): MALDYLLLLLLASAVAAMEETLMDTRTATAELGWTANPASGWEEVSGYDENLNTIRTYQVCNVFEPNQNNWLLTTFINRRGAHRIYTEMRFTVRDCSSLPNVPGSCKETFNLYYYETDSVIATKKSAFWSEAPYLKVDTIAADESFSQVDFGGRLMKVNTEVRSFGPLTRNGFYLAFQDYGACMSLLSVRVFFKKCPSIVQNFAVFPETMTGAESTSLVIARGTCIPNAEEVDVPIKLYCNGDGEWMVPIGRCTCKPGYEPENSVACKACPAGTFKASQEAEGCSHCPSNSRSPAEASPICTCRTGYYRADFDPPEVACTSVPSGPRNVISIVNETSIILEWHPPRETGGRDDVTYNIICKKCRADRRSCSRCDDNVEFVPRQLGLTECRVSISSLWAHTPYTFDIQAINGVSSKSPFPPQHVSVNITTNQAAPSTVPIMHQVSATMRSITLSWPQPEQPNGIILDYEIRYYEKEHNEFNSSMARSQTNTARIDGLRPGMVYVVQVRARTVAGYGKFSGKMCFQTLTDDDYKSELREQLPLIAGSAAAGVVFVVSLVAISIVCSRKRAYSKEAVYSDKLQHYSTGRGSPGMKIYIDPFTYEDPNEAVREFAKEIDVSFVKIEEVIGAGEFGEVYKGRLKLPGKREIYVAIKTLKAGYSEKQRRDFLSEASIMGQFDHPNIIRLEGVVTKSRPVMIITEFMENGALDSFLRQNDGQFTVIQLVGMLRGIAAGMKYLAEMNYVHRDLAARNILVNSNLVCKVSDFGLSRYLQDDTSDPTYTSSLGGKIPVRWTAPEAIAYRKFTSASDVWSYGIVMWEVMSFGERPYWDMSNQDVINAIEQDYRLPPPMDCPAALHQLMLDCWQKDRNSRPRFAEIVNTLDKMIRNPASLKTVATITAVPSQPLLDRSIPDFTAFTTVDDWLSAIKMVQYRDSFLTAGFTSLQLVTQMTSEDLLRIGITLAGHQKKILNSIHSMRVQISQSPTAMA
The conditions noted are these: at 10 µM.

Assay [2] addresses T2, Ephrin type-B receptor 2 (Homo sapiens) (UniProt P29323).
T2 sequence (whole entry): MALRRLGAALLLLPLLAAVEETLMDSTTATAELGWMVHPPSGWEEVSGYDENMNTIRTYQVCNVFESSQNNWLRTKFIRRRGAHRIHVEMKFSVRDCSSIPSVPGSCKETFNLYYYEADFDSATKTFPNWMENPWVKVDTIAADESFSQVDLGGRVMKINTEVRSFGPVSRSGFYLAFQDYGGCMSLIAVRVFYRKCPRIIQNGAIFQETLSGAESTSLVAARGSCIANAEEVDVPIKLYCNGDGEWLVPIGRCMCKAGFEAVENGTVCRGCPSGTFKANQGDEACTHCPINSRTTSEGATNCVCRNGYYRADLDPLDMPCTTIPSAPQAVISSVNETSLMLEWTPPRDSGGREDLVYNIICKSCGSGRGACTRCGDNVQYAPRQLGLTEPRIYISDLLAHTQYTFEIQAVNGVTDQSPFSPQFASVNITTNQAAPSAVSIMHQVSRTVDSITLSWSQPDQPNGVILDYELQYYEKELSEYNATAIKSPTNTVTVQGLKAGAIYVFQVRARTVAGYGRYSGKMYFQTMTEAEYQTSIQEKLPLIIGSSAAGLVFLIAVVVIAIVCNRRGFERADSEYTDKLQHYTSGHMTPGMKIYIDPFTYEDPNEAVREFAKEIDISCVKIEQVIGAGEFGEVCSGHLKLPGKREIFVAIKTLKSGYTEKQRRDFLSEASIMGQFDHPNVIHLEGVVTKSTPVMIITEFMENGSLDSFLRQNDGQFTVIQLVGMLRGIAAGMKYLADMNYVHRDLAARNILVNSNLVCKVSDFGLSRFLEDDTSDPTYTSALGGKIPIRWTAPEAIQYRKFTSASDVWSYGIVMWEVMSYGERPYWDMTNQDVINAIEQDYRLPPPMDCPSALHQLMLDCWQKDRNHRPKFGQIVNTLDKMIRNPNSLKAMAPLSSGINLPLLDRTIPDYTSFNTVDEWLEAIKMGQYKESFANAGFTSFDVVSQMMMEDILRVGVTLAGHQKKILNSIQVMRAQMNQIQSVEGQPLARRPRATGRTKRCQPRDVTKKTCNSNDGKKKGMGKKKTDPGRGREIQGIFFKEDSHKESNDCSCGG
The settings on record: at 1 µM.

Assay [3] has as its target T2, Ephrin type-B receptor 2 (Homo sapiens). The settings on record: at 10 µM.
The target of assay [4] is T3, Ephrin type-B receptor 3 (Homo sapiens) (UniProt P54753).
T3 sequence (whole entry): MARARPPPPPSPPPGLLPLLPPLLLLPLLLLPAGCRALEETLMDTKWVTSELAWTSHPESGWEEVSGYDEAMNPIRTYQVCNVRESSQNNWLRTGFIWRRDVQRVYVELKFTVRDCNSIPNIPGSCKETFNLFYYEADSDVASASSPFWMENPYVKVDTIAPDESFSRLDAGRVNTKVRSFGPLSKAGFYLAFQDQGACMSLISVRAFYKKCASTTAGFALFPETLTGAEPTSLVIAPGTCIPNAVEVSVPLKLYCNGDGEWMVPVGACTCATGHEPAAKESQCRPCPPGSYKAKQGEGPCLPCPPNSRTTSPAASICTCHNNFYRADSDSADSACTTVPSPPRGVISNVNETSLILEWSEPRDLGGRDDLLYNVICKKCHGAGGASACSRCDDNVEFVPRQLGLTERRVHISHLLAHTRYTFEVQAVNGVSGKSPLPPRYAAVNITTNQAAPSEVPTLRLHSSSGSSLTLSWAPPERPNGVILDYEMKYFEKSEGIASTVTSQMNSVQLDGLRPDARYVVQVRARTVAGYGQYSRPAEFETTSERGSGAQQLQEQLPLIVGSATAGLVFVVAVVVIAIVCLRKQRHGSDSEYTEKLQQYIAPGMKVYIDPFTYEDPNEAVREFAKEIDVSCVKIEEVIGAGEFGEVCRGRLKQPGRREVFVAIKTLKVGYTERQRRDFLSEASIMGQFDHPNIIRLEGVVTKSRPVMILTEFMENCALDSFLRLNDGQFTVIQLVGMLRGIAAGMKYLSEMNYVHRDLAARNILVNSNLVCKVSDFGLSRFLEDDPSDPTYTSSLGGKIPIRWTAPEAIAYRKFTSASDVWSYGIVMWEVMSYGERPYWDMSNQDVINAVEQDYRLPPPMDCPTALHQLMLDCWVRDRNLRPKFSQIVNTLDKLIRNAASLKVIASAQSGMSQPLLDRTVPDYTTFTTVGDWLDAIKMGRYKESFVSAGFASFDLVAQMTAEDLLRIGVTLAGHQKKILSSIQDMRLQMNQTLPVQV
The settings on record: at 1 µM.

In assay [5] the target is T3, Ephrin type-B receptor 3 (Homo sapiens). The settings on record: at 10 µM.
Assay [6] concerns the target T4, Ephrin type-B receptor 4 (Homo sapiens) (UniProt P54760).
T4 sequence (whole entry): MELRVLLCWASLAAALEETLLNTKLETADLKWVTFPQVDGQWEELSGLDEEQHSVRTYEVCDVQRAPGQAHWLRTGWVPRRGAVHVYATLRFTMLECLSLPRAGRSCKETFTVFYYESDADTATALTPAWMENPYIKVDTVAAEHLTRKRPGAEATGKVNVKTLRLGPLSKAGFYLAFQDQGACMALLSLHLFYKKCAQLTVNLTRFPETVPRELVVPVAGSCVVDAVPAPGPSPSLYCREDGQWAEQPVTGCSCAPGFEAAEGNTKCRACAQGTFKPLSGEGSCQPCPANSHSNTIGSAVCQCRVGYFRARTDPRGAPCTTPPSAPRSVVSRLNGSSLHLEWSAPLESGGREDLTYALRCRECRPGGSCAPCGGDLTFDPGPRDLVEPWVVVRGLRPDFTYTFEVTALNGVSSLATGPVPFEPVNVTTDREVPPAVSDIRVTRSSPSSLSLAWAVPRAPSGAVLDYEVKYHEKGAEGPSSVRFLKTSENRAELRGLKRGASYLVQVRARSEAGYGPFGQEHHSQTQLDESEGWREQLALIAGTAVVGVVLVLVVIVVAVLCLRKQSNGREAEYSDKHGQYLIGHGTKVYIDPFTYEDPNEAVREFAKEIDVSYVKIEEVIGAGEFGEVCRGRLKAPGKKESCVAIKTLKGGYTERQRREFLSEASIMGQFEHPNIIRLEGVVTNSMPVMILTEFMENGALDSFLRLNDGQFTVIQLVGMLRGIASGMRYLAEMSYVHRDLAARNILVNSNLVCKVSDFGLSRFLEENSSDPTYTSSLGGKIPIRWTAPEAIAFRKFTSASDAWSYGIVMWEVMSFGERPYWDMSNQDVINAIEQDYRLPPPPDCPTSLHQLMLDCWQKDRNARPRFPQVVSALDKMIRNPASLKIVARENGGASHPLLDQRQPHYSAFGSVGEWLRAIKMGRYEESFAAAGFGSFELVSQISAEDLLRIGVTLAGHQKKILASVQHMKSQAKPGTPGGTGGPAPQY
The settings on record: at 1 µM.

Assay [7] deals with T4, Ephrin type-B receptor 4 (Homo sapiens). The conditions noted are these: at 10 µM.
The target of assay [8] is Receptor tyrosine-protein kinase erbB-4 (Homo sapiens) (UniProt Q15303). The settings on record: at 1 µM.
Assay [9] shares this target. The conditions noted are these: at 10 µM.
Assay [10] deals with Focal adhesion kinase 1 (Homo sapiens) (UniProt Q05397). The conditions noted are these: at 1 µM.
Sequence of Focal adhesion kinase 1 (Homo sapiens) (Q05397 2-1052 limits assumed): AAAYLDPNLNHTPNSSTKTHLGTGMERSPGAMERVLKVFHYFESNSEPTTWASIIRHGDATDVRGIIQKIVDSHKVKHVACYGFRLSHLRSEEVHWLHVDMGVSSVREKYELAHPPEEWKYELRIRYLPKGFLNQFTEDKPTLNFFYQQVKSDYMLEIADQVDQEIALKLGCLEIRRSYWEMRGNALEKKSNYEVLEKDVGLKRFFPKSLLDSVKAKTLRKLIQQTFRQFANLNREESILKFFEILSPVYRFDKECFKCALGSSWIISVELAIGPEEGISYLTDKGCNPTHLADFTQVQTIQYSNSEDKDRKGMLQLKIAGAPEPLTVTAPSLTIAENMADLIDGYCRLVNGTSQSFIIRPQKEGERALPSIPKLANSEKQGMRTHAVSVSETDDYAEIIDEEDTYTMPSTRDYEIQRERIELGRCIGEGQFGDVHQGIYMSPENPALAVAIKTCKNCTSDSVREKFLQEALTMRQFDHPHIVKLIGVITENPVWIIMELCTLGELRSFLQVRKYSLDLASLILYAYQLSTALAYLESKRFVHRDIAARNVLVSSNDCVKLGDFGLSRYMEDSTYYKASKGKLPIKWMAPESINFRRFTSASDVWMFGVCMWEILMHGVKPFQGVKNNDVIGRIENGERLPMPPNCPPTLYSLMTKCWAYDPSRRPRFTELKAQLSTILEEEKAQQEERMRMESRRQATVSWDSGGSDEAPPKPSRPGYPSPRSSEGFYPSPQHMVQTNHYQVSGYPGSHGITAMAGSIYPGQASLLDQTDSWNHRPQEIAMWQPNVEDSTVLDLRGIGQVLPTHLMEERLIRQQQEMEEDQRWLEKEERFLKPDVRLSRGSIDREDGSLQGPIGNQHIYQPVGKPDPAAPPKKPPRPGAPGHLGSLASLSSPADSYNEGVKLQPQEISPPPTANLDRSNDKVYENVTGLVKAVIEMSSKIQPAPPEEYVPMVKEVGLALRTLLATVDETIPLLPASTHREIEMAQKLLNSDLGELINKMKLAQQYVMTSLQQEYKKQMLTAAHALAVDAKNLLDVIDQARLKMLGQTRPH

Sequence of Receptor tyrosine-protein kinase erbB-4 (Homo sapiens) (Q15303 whole entry): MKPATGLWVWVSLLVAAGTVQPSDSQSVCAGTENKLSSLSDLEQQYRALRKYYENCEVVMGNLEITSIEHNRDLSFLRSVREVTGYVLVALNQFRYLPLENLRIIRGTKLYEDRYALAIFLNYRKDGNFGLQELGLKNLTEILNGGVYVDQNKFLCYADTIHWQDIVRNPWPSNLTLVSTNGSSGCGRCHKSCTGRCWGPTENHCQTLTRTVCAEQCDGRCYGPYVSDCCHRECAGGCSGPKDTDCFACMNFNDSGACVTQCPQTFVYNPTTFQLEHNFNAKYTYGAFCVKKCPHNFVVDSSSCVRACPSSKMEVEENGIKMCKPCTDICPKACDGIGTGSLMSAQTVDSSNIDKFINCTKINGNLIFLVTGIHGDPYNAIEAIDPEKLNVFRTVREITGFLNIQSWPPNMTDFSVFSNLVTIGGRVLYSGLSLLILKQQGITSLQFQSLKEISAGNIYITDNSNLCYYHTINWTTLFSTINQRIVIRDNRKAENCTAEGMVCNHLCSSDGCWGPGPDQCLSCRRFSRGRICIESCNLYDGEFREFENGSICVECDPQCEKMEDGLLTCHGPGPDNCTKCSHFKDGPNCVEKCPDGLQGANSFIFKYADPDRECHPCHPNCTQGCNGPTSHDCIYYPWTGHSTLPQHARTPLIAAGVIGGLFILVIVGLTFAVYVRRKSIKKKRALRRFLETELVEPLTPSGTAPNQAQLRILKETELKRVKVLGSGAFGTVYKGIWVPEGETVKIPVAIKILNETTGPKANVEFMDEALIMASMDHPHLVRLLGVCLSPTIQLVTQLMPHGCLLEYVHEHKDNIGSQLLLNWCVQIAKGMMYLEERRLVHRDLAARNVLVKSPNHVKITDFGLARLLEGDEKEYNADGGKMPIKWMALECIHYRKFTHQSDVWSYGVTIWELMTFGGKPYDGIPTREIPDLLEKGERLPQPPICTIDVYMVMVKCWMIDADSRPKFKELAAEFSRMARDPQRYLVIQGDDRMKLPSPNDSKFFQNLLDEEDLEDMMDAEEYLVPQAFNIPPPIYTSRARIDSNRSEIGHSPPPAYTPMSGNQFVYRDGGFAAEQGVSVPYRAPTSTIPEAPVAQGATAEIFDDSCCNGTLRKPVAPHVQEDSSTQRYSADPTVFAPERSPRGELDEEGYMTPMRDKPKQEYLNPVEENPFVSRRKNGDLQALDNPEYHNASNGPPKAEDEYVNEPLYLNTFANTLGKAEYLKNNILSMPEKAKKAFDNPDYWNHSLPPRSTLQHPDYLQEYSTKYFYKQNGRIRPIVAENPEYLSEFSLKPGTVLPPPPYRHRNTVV

As for `CO[C@H]1C[C@@H]2CC[C@@H](C)[C@@](O)(O2)C(=O)C(=O)N2CCCC[C@H]2C(=O)O[C@H]([C@H](C)C[C@@H]2CC[C@@H](O)[C@H](OC)C2)CC(=O)[C@H](C)/C=C(\C)[C@@H](O)[C@@H](OC)C(=O)[C@H](C)C[C@H](C)/C=C/C=C/C=C/1C`, the residual activity is 105% in [1]; 121% in assay [2]; 105% in assay [3]; 100% (inactive) in assay [4]; 57% in assay [5]; 112% in [6]. For the same compound, the residual activity was determined as 147% in assay [7], 106% in assay [8], 130% in [9] and 118% in assay [10].

Broadly, the residual activity is the signal under treatment as a percentage of the control signal.
